Here are results for 66 compounds from article PMC6664820, “Novel natural and synthetic inhibitors of solute carriers SGLT1 and SGLT2” (Pharmacology Research & Perspectives, 2019).

In all, about 1,900 compounds went through this assay and about 40 (2%) showed an effect of 50% or more. What follows is part of a selection rich in strong results, with near analogues and random picks from the rest.

The experiment deals with human SGLT1 (hSGLT1) (human, UniProt P13866). The experiment is described as follows: primary screen, percent of control activity; higher = less effect of the substance. Also noted: single well. As to conditions: 50 µM. The procedure: Two days before the assay, CHO‐wild type and CHO‐hSGLT1 cells were seeded in maintenance medium at 25 000 cells/well in clear‐bottom black 96‐well cell culture plates. Before the assay, cells were washed 3 times with 150 μL/well D‐glucose free DMEM with 0.3% (w/v) BSA. Library compounds at 50 μmol/L (singlicate) prepared in D‐glucose free DMEM with 160 μmol/L 1‐NBD‐glucose and 0.3% (w/v) BSA and negative controls (triplicate) were added at 100 μL/well and placed in a humidified incubator at 37°C with 5% CO2 for 90 minutes. Next, cells were washed 3 times with DMEM with 0.3% (w/v) BSA (150 μL/well). Care was taken to remove all medium after the last wash. Finally, 1‐NBD‐glucose was extracted from the cells by adding 10 μL/well isopropanol and orbital shaking for 5 minutes at 600 rpm, followed by incubation in the dark for 30 minutes. Fluorescence was measured on a Tecan Infinite M200 Microplate Reader (Tecan, Männedorf, Switzerland) with excitation at 445 nm and emission at 525 nm. The amount of 1‐NBD‐glucose taken up by the CHO‐wild type or CHO‐hSGLT1 cells in the presence or absence of test compounds was interpolated from 1‐NBD‐glucose calibration standards. The background uptake by CHO‐wild type was subtracted from the uptake by CHO‐hSGLT1. Background corrected uptake with test compound was expressed as a percentage of corrected uptake without test compound.
human SGLT1 (hSGLT1), sequence (P13866 whole entry, looked up): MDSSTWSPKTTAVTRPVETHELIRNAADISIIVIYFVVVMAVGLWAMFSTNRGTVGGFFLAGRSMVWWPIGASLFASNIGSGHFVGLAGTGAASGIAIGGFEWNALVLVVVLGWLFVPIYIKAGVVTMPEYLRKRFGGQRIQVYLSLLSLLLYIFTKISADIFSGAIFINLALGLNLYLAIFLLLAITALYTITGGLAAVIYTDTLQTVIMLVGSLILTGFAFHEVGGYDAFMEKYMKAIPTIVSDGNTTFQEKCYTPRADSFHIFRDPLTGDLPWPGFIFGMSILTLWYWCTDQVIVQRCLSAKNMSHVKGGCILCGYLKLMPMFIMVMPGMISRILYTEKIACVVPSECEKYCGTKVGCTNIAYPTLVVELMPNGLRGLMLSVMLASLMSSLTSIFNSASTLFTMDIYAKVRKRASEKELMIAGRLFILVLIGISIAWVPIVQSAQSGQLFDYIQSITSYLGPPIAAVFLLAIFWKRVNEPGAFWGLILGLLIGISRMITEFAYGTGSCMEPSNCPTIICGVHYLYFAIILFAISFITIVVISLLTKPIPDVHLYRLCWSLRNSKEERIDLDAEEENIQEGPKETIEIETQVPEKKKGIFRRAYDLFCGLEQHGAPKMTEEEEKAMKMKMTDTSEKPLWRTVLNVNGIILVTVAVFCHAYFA
With `COc1c2c(cc3c1OCO3)CC[N+](C)=C2.[Cl-]`, the “NORMALIZED SGLT1 ACTIVITY (%)” value came out at 98%.

Turning to `O=P(O)(O)O.c1ccc(CN(CC2=NCCN2)c2ccccc2)cc1`, the “NORMALIZED SGLT1 ACTIVITY (%)” value turned out to be 87%.

As to `CO[C@@]1(NC(=O)C(C(=O)[O-])c2ccc(O)cc2)C(=O)N2C(C(=O)[O-])=C(CSc3nnnn3C)CO[C@@H]21.[Na+].[Na+]` (stereo partly drawn), the “NORMALIZED SGLT1 ACTIVITY (%)” value stood at 97%.

Regarding `O=C1CCCC2C3CC(CN12)[C@@H]1CCCCN1C3.[O-][Cl+3]([O-])([O-])O` (stereo partly drawn), the “NORMALIZED SGLT1 ACTIVITY (%)” value is recorded as 97%.

For `Cl.N=C(N)NC(=N)Nc1ccccc1`, the “NORMALIZED SGLT1 ACTIVITY (%)” value is 136%.

Take `COc1ccc2ccc(=O)oc2c1`: the “NORMALIZED SGLT1 ACTIVITY (%)” value turned out to be 130%.

Regarding `COC(=O)Nc1nc2ccc(S(=O)c3ccccc3)cc2[nH]1` (stereo not drawn), the “NORMALIZED SGLT1 ACTIVITY (%)” value came to 125%.

Regarding `CCCCc1nc(Cl)c(CO)n1Cc1ccc(-c2ccccc2-c2nnn[nH]2)cc1`, the “NORMALIZED SGLT1 ACTIVITY (%)” value was 249%.

In the case of `ClC1=C(Cl)C2(Cl)C3C(Cl)C=CC3C1(Cl)C2(Cl)Cl` (stereo not drawn), the “NORMALIZED SGLT1 ACTIVITY (%)” value came to 57%.

As for `CC(CN(C)C)CN1c2ccccc2Sc2ccccc21.O=C(O)C(O)C(O)C(=O)O` (stereo not drawn), the “NORMALIZED SGLT1 ACTIVITY (%)” value is listed as 45%.

On to `CC(CCC(=O)O)[C@H]1CCC2C3C(C[C@H](O)[C@@]21C)[C@@]1(C)CC[C@@H](O)C[C@H]1C[C@H]3O` (stereo partly drawn), for which the “NORMALIZED SGLT1 ACTIVITY (%)” value is 89%.

Turning to `O=C(CCCN1CCN(c2ccccn2)CC1)c1ccc(F)cc1`, the “NORMALIZED SGLT1 ACTIVITY (%)” value is reported as 111%.

For `CC(=O)/C(=C\c1ccccc1)CC(=O)O`, the “NORMALIZED SGLT1 ACTIVITY (%)” value amounted to 142%.

As to `COc1ccc(C[C@H](N)C(=O)N[C@@H]2[C@@H](CO)OC(n3cnc4c(N(C)C)ncnc43)[C@@H]2O)cc1.Cl.Cl` (stereo partly drawn), the “NORMALIZED SGLT1 ACTIVITY (%)” value was found to be 116%.

On to `CN1CCc2c(c3ccccc3n2Cc2ccccc2)C1.O=S(=O)(O)c1cccc2c(S(=O)(=O)O)cccc12`, for which the “NORMALIZED SGLT1 ACTIVITY (%)” value is recorded as 69%.

`CCCCCCCCCCCCCCCCOP(=O)([O-])OCC[N+](C)(C)C`: the “NORMALIZED SGLT1 ACTIVITY (%)” value is 79%.

On to `CC1(C)Oc2ccc3ccc(=O)oc3c2CC1O` (stereo not drawn), for which the “NORMALIZED SGLT1 ACTIVITY (%)” value was 159%.

On to `COC(=O)C1[C@H]2C[C@H]3c4[nH]c5ccccc5c4CCN3C[C@@H]2CC[C@@H]1O.Cl` (stereo partly drawn), for which the “NORMALIZED SGLT1 ACTIVITY (%)” value is given as 120%.

With `O=C(O)COc1ccc(Cl)cc1Cl`, the “NORMALIZED SGLT1 ACTIVITY (%)” value was 196%.

On to `C1CCC(C(CC2CCCCN2)C2CCCCC2)CC1.O=C(O)/C=C\C(=O)O` (stereo not drawn), for which the “NORMALIZED SGLT1 ACTIVITY (%)” value turned out to be 1%.

In the case of `Nc1ccc(S(=O)(=O)NC(=O)c2ccccc2)cc1`, the “NORMALIZED SGLT1 ACTIVITY (%)” value is 100%.

Consider `CCOP(=S)(OCC)Oc1ccc2c(C)c(Cl)c(=O)oc2c1`, for which the “NORMALIZED SGLT1 ACTIVITY (%)” value was determined as 118%.

For `OC[C@H]1O[C@@H](n2cnc3c(NCc4ccco4)ncnc32)[C@H](O)[C@@H]1O`, the “NORMALIZED SGLT1 ACTIVITY (%)” value came out at 142%.

Turning to `COc1ccc(C(=O)c2ccccc2)c(O)c1`, the “NORMALIZED SGLT1 ACTIVITY (%)” value is recorded as 26%.

Regarding `CCCCC(CC)CNC(=N)NC(=N)NCCCCCCNC(=N)NC(=N)NCC(CC)CCCC.Cl.Cl` (stereo not drawn), the “NORMALIZED SGLT1 ACTIVITY (%)” value is reported as 36%.

Take `C=Cc1c(C)c2[n]3c1C=c1c(C)c(CC)c4[n]1[Cu]31[n]3c(c(C)c5c3C(=c3c(CCC(=O)[O-])c(C)c([n]31)=C2)C(C(=O)[O-])C5=O)C=4.[Na+].[Na+]` (stereo not drawn): the “NORMALIZED SGLT1 ACTIVITY (%)” value is on record as 94%.

In the case of `CC(=O)[C@H]1CCC2C3CCC4=CC(=O)CC[C@]4(C)C3CC[C@@]21C` (stereo partly drawn), the “NORMALIZED SGLT1 ACTIVITY (%)” value turned out to be 38%.

Take `Cl.Cl.N=C(NCCCCCCNC(=N)NC(=N)Nc1ccc(Cl)cc1)NC(=N)Nc1ccc(Cl)cc1`: the “NORMALIZED SGLT1 ACTIVITY (%)” value is reported as 25%.

Turning to `CCCCCCCCCCCCC[N+](C)(C)Cc1ccccc1.[Cl-]`, the “NORMALIZED SGLT1 ACTIVITY (%)” value came to 40%.

For `CN(C)CCCN1c2ccccc2Sc2ccc(C(F)(F)F)cc21.Cl`, the “NORMALIZED SGLT1 ACTIVITY (%)” value is listed as 62%.

With `CN[C@@H](C)[C@@H](O)c1ccccc1.Cl`, the “NORMALIZED SGLT1 ACTIVITY (%)” value worked out at 120%.

As to `O=C(O[C@@H]1Cc2c(O)cc(O)cc2O[C@@H]1c1cc(O)c(O)c(O)c1-c1c([C@H]2Oc3cc(O)cc(O)c3C[C@H]2OC(=O)c2cc(O)c(O)c(O)c2)cc(O)c(O)c1O)c1cc(O)c(O)c(O)c1`, the “NORMALIZED SGLT1 ACTIVITY (%)” value is listed as 99%.

`Cl.Nc1c(Br)cc(Br)cc1CNC1CCC(O)CC1` (stereo not drawn): the “NORMALIZED SGLT1 ACTIVITY (%)” value is reported as 99%.

Regarding `CC(C)CCCC(C)C1CCC2C3CC(=O)[C@H]4C[C@@H](O)CC[C@]4(C)C3CC[C@]12C` (stereo partly drawn), the “NORMALIZED SGLT1 ACTIVITY (%)” value amounted to 107%.

With `ClC1=C(Cl)C2(Cl)C3C4CC(C5OC45)C3C1(Cl)C2(Cl)Cl` (stereo not drawn), the “NORMALIZED SGLT1 ACTIVITY (%)” value stood at 136%.

As for `Oc1c(Cl)cc(Cl)c2cccnc12`, the “NORMALIZED SGLT1 ACTIVITY (%)” value turned out to be 48%.

Take `C=C[C@H]1CN2CC[C@H]1C[C@H]2[C@H](O)c1ccnc2ccccc12`: the “NORMALIZED SGLT1 ACTIVITY (%)” value came out at 77%.

As to `COc1cc(O)c(C(=O)c2ccccc2)cc1O`, the “NORMALIZED SGLT1 ACTIVITY (%)” value was found to be 235%.

Turning to `CC(=O)Nc1ccccc1`, the “NORMALIZED SGLT1 ACTIVITY (%)” value is 112%.

Consider `CCCn1c(=O)c2nc(C3CCCC3)[nH]c2n(CCC)c1=O`, for which the “NORMALIZED SGLT1 ACTIVITY (%)” value is recorded as 180%.

In the case of `Cc1ccc(N(CC2=NCCN2)c2cccc(O)c2)cc1.Cl`, the “NORMALIZED SGLT1 ACTIVITY (%)” value is recorded as 62%.

On to `C[C@H]1O[C@@H](O[C@H]2[C@@H](O)C[C@H](O[C@H]3[C@@H](O)C[C@H](O[C@H]4CC[C@@]5(C)[C@H](CC[C@@H]6[C@@H]5CC[C@]5(C)[C@@H](C7=CC(=O)OC7)CC[C@]65O)C4)O[C@@H]3C)O[C@@H]2C)C[C@H](O)[C@@H]1O`, for which the “NORMALIZED SGLT1 ACTIVITY (%)” value worked out at 111%.

Regarding `COc1ccc2cc([C@H](C)CO)ccc2c1`, the “NORMALIZED SGLT1 ACTIVITY (%)” value is recorded as 111%.

Consider `COc1cc2c(cc1OC)C1C(=O)c3c(O)cc4c(c3OC1CO2)C=CC(C)(C)O4` (stereo not drawn), for which the “NORMALIZED SGLT1 ACTIVITY (%)” value was found to be 283%.

Regarding `CC1=CC(=O)C2=C(C)CC[C@@H]3[C@H](OC(=O)[C@H]3C)[C@@H]12`, the “NORMALIZED SGLT1 ACTIVITY (%)” value is given as 109%.

With `CN1CCN(CCCN2c3ccccc3Sc3ccc(C(F)(F)F)cc32)CC1.Cl.Cl`, the “NORMALIZED SGLT1 ACTIVITY (%)” value is recorded as 61%.

Regarding `CNC(=O)O/N=C(/C)SC`, the “NORMALIZED SGLT1 ACTIVITY (%)” value is 76%.

Turning to `C[C@@H]1CC[C@@]2(NC1)O[C@H]1C[C@H]3C4CC=C5C[C@@H](O)CC[C@]5(C)C4CC[C@]3(C)C1[C@@H]2C` (stereo partly drawn), the “NORMALIZED SGLT1 ACTIVITY (%)” value is given as 109%.

With `COC(=O)[C@]1(C)CCC[C@]2(C)c3ccc(C(C)C)cc3C(=O)CC12` (stereo partly drawn), the “NORMALIZED SGLT1 ACTIVITY (%)” value worked out at 89%.

`CC1(C)NC(=O)N(c2ccc([N+](=O)[O-])c(C(F)(F)F)c2)C1=O`: the “NORMALIZED SGLT1 ACTIVITY (%)” value was found to be 222%.

Turning to `CC1=C(/C=C/C(C)=C/C=C/C(C)=C/C=C/C=C(C)/C=C/C=C(C)/C=C/C(=O)[C@]2(C)C[C@@H](O)CC2(C)C)C(C)(C)C[C@H](O)C1`, the “NORMALIZED SGLT1 ACTIVITY (%)” value is 103%.

With `CCOP(=S)(OCC)SCCSCC`, the “NORMALIZED SGLT1 ACTIVITY (%)” value stood at 77%.

As for `CCC1(c2ccc(N)cc2)CCC(=O)NC1=O` (stereo not drawn), the “NORMALIZED SGLT1 ACTIVITY (%)” value stood at 108%.

As to `CN(C)c1ccc(C(=C2C=CC(=[N+](C)C)C=C2)c2ccc(N(C)C)cc2)cc1.[Cl-]`, the “NORMALIZED SGLT1 ACTIVITY (%)” value turned out to be 43%.

`Cl.Clc1ccc(C(OCCN2CCCCC2)c2ccccc2)cc1` (stereo not drawn): the “NORMALIZED SGLT1 ACTIVITY (%)” value is recorded as 37%.

`CNC(C)[C@@H]1CC[C@@H](N)[C@@H](OC2[C@@H](N)C[C@@H](N)[C@H](OC3OC[C@](C)(O)[C@H](NC)[C@H]3O)[C@H]2O)O1.O=S(=O)(O)O` (stereo partly drawn): the “NORMALIZED SGLT1 ACTIVITY (%)” value is 95%.

`COc1ccc(/C=C/c2cc(O)cc(O)c2)cc1`: the “NORMALIZED SGLT1 ACTIVITY (%)” value turned out to be 198%.

For `Cc1ccc(O)c(C(CCN(C(C)C)C(C)C)c2ccccc2)c1.O=C(O)C(O)C(O)C(=O)O` (stereo not drawn), the “NORMALIZED SGLT1 ACTIVITY (%)” value turned out to be 78%.

Take `CCN(CC)CC(=O)Nc1c(C)cccc1C.Cl`: the “NORMALIZED SGLT1 ACTIVITY (%)” value came to 72%.

In the case of `NS(=O)(=O)c1cc2c(cc1C(F)(F)F)NC(Cc1ccccc1)NS2(=O)=O` (stereo not drawn), the “NORMALIZED SGLT1 ACTIVITY (%)” value came out at 125%.

On to `Nc1ccn(C2O[C@H](CO)[C@@H](O)[C@H]2O)c(=O)n1` (stereo partly drawn), for which the “NORMALIZED SGLT1 ACTIVITY (%)” value is reported as 107%.

Consider `CC(COc1ccccc1)N(CCCl)Cc1ccccc1.Cl` (stereo not drawn), for which the “NORMALIZED SGLT1 ACTIVITY (%)” value was determined as 35%.

In the case of `CC(C)CC(N(C)C)C1(c2ccc(Cl)cc2)CCC1.Cl` (stereo not drawn), the “NORMALIZED SGLT1 ACTIVITY (%)” value was 28%.

`COC(=O)[C@H]1[C@H]2C[C@H]3c4[nH]c5ccccc5c4CCN3C[C@H]2CC[C@@H]1O.Cl`: the “NORMALIZED SGLT1 ACTIVITY (%)” value is 110%.

For the compound `C/C=C(\C)C(=O)O[C@@H]1c2c(ccc3ccc(=O)oc23)OC(C)(C)[C@@H]1OC(C)=O`, the “NORMALIZED SGLT1 ACTIVITY (%)” value is 5%.

As to `Cc1cc(O)c2c(c1)C(=O)c1cc(O)cc(O)c1C2=O`, the “NORMALIZED SGLT1 ACTIVITY (%)” value is 118%.
